The values below come from ChEMBL document CHEMBL3988442, “University of Dundee, Small-Polar-MMV Screening Library” (2021).

Holding throughout (set-up): scale not given: direction of the effect not stated beside the values
Assay [1] deals with Protein translocase subunit SecA (Escherichia coli (strain K12)) (UniProt P10408). Description: Assay to Identify E. coli SecA ATPase Inhibitors. In kind it is functional. As to conditions: 30 µM.
The target in assay [2] is T1, Ubiquitin-activating enzyme e1, putative (Leishmania donovani (strain BPK282A1)) (UniProt E9BSI1).
T1 sequence (whole entry): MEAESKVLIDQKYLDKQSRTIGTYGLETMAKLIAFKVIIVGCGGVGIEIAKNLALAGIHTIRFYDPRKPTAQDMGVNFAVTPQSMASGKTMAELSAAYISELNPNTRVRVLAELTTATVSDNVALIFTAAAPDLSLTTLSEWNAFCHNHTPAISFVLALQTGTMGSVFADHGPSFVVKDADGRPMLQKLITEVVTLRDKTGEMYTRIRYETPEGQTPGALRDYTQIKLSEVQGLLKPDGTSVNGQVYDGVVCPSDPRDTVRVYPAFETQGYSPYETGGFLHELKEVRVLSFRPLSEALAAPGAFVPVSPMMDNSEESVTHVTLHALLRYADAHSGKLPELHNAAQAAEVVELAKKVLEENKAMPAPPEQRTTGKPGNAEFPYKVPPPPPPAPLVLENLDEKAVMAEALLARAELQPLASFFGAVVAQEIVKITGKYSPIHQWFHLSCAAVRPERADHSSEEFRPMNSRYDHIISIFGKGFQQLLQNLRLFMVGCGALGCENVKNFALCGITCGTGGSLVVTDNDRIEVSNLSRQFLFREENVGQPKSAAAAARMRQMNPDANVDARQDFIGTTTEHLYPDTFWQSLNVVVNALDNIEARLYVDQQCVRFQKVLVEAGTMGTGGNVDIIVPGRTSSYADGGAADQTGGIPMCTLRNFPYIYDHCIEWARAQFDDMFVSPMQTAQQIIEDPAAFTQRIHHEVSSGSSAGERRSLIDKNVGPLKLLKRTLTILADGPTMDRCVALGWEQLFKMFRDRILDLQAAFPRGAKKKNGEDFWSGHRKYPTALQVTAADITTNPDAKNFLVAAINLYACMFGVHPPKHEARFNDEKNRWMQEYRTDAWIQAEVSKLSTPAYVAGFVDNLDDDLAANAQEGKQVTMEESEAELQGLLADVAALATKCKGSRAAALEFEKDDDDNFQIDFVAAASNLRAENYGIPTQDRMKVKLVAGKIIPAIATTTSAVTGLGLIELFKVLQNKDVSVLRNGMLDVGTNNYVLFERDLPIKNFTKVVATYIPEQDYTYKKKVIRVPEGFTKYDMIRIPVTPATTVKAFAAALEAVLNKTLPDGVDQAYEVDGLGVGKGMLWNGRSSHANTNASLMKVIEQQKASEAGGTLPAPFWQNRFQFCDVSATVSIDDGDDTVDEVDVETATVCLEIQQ
Description: Leishmania donovani Ubiquitin Activating Enzyme (LdE1). In kind it is functional. As to conditions: 30 µM.

In assay [3] the target is AMP-activated protein kinase, AMPK (Homo sapiens) (UniProt P54646+O43741+P54619+Q9UGJ0+Q9Y478+Q13131+Q9UGI9). The assay is described as follows: AMP-dependent Kinase enzyme assay. An in vitro enzyme assay that detects ADP turnover that is directly proportional to AMPK activity. This uses naive AMPK that is activated during the assay with MK-8722. It counts as functional. As to conditions: 30 µM.

For assay [4], the target named is Sialic acid-binding Ig-like lectin 9 (Homo sapiens) (UniProt Q9Y336). The assay is described as follows: Hs-Siglec9 ALPHAscreen SOP 20170721. As to conditions: 10 µM. On the technique in general: Bead proximity is the source of the signal in Alpha formats.
The subject of another assay is Trypanosoma cruzi. The assay is described as follows: Trypanosoma cruzi phosphomannomutase and mannose-1-phosphate guanylyltransferase assay. In kind it is functional. As to conditions: 10 µM.
Assay [5] addresses T2, Arginase-2, mitochondrial (Homo sapiens) (UniProt P78540).
T2 sequence (whole entry): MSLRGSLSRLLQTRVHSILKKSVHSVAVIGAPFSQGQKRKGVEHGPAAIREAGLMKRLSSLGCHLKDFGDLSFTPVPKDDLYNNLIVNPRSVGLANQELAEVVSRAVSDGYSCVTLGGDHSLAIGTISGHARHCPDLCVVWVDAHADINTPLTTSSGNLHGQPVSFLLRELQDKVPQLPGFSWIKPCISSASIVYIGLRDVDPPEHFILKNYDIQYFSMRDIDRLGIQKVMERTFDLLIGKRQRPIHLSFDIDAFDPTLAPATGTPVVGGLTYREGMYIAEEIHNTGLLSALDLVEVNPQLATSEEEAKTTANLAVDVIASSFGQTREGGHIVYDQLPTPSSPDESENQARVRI
The assay is described as follows: in vitro enzyme assay to detect the production of urea directly proportional to the activity of Arginase II. Also: in the data most compounds retested in dose-response had high values. In kind it is functional. As to conditions: 33.3 µM.

The target in assay [6] is T3, Proteasome subunit beta (Trypanosoma cruzi) (UniProt O96673).
T3 sequence (whole entry): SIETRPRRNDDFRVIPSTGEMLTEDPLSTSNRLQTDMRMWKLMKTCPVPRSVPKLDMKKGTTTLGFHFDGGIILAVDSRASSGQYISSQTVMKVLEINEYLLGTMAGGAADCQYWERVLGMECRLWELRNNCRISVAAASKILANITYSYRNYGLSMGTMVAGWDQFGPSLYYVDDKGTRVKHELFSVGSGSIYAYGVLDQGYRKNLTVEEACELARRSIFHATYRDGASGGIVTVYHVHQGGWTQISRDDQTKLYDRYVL
Description: Trypanosoma cruzi proteasome chymotrypsin-like activity (TcProtChymo) assay. Also: in the data most compounds retested in dose-response had high values. As to conditions: 9.37 µM. It counts as functional.

A further assay is filed under the species Homo sapiens. The assay is described as follows: To identify inhibition of the IFN signalling (Jak-Stat) pathway via expression of an eGFP reporter gene under the control of an IFN-stimulated response element (ISRE) containing MxA promoter. It counts as functional. As to conditions: 30 µM. A general note: In a reporter assay the amount or activity of a reporter protein is the signal.

For assay [7], the target named is T4, Tyrosyl-tRNA synthetase, putative (Trypanosoma cruzi (strain CL Brener)) (UniProt Q4DSP6).
T4 sequence (whole entry): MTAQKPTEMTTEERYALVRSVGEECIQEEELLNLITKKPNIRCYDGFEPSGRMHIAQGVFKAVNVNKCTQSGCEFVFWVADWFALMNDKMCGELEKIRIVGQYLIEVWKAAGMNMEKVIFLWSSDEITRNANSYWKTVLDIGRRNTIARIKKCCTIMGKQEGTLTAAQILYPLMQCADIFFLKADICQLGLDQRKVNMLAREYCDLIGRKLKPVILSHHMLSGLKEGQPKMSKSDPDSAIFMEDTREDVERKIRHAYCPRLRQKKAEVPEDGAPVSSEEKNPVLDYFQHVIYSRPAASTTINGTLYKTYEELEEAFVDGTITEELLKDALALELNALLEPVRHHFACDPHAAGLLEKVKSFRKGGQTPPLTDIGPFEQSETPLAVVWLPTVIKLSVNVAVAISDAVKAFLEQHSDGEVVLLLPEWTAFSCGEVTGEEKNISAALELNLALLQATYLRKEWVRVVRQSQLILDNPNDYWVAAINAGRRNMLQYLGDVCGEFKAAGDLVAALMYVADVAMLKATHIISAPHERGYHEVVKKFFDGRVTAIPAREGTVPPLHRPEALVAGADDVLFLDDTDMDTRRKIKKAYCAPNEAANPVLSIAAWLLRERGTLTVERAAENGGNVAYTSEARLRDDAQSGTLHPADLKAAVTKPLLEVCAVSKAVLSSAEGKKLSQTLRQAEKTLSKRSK
The assay is described as follows: Trypanosoma cruzi tyrosyl tRNA synthetase (TcYRS) _High Tyrosine SOP. Also: in the data most compounds retested in dose-response had high values. In kind it is functional. As to conditions: 30 µM.

The target of assay [8] is T4, Tyrosyl-tRNA synthetase, putative (Trypanosoma cruzi (strain CL Brener)). The assay is described as follows: Trypanosoma cruzi tyrosyl tRNA synthetase (TcYRS) SOP. In kind it is functional. As to conditions: 30 µM.
Assay [9] deals with Chromo domain-containing protein 1 (Saccharomyces cerevisiae (strain ATCC 204508 / S288c) (Baker's yeast)) (UniProt P32657). The assay is described as follows: ScCHD-1 Enzyme Inhibition Assay. Also: in the data most compounds retested in dose-response had high values. In kind it is functional. As to conditions: 30 µM.

For some of these results: Entries with a potency or affinity are not part of this list.

Chain of Chromo domain-containing protein 1 (Saccharomyces cerevisiae (strain ATCC 204508 / S288c) (Baker's yeast)) (P32657 whole entry, the tested form may be a part): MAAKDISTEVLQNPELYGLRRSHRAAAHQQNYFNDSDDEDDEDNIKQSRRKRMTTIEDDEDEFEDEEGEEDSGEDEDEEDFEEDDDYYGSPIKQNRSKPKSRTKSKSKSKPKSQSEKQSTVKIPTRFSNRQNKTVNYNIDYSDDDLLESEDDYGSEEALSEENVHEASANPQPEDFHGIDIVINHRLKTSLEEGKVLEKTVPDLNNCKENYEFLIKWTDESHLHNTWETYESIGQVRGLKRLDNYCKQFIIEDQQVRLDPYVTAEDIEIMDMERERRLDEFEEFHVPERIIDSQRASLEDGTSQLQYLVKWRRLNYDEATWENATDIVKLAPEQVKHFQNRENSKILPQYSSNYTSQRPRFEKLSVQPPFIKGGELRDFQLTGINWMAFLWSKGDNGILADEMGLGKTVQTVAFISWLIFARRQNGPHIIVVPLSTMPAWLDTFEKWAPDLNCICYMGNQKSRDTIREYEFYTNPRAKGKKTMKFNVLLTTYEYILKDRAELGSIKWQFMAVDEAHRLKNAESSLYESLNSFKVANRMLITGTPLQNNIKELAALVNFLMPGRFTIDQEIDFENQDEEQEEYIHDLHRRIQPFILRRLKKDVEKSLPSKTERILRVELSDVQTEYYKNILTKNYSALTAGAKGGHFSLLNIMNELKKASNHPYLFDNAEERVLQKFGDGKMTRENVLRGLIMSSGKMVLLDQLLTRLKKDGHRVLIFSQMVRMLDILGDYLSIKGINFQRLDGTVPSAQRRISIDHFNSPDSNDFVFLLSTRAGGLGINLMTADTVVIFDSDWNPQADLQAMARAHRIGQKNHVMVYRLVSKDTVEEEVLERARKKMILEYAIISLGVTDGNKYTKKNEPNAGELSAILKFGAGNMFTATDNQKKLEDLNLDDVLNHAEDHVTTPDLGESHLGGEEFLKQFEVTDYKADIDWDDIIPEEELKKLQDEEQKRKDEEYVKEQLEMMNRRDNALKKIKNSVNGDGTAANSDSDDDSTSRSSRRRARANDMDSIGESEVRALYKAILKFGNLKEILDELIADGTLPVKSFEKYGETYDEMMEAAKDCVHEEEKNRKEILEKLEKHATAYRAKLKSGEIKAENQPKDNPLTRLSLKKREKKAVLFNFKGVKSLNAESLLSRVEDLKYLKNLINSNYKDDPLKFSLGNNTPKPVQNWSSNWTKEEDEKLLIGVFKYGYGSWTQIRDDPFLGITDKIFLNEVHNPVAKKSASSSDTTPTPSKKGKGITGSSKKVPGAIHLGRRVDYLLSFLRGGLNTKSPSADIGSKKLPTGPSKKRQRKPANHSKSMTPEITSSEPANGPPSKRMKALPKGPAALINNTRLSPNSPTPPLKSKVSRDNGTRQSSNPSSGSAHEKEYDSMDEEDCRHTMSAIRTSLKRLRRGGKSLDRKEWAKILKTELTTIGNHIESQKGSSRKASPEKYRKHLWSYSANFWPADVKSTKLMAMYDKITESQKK
Chain of Protein translocase subunit SecA (Escherichia coli (strain K12)) (P10408 whole entry): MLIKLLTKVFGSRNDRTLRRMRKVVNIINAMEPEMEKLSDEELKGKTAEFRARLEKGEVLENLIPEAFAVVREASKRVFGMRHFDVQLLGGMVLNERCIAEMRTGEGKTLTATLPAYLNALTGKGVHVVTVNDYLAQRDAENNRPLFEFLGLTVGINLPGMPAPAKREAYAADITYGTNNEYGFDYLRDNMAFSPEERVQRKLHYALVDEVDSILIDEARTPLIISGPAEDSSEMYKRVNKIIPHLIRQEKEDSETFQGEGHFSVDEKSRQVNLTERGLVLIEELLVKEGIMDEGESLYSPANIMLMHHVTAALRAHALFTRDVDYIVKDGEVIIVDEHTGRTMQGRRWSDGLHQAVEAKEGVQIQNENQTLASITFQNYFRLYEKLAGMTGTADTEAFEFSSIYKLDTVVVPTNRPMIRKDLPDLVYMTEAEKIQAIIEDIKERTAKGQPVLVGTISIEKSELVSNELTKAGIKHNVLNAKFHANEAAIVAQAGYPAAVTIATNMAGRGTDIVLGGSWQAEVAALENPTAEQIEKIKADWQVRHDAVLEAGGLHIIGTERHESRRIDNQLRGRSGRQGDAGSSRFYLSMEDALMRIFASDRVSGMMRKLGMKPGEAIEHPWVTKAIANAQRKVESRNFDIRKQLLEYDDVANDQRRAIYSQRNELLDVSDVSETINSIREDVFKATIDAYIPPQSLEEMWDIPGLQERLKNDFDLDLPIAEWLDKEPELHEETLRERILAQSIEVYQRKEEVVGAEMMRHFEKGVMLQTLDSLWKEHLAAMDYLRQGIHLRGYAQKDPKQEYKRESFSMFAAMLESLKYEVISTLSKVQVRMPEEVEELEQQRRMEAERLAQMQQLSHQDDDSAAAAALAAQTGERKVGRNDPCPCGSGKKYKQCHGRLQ
Chain of Sialic acid-binding Ig-like lectin 9 (Homo sapiens) (Q9Y336 whole entry): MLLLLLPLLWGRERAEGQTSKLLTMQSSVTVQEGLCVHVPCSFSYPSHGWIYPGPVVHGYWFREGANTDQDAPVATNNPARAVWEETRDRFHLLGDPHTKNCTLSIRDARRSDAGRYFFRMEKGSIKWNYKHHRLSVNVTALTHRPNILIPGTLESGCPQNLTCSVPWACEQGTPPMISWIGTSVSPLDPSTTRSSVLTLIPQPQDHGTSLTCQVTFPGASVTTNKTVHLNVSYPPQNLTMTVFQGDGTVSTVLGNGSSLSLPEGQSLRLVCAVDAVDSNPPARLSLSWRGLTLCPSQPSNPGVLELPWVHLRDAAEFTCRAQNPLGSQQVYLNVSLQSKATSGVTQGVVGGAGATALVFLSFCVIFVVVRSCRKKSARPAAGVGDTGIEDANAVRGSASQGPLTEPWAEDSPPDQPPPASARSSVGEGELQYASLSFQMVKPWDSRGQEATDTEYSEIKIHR

For the compound `CCn1nccc1CNC(=O)C(C)n1cc2c(n1)c(C)nn2C` (stereo unspecified), the Percent Effect in assay [1] is -5.47%; in [2], 20%; in assay [3] it was -7.37%; in assay [4] it was 0.228%; in the assay with Trypanosoma cruzi it was 0.197%; in assay [5] it was -11.4%. Besides, the Percent Effect in assay [6] was 10.5%; in the assay listed under Homo sapiens it was 2.05%; in assay [7] it was 5.29%; in assay [8] it was 12.8%; in assay [9], -12.4%.
Consider `OC(CN1CCN(Cc2nnc(C3CC3)o2)CC1)c1ccccc1` (stereo unspecified), for which the Percent Effect in assay [1] is -4.5%; in assay [2], 10.1%; in [3], -8.23%; in [4], 15.1%; in the assay with Trypanosoma cruzi, -3.31%; in assay [5] it was 1.9%. Moreover, the Percent Effect was -3.19% in assay [6]; 17.6% in the assay filed under Homo sapiens; 2.46% in [7]; 13.9% in assay [8]; -2.36% in assay [9].
Regarding `CCN1CCN(c2ncc(-c3cc(C)no3)c(-c3ccoc3C)n2)CC1`, the Percent Effect in [1] is -4.09%; in [2], 12.2%; in assay [3] it was 5%; in assay [4] it was 3.93%; with Trypanosoma cruzi it was 1.98%; in assay [5], -3.48%. Moreover, the Percent Effect in assay [6] was 6.4%; in the assay listed under Homo sapiens, -1.91%; in [7], 2.15%; in assay [8], 6.49%; in assay [9] it was -24.9%.
As to `COc1ccc(CNC(=O)N(Cc2ccc(F)cc2F)C2CC2)cn1`, the Percent Effect in assay [1] was -6.72%; in [2], 15.2%; in assay [3] it was -2.76%; in assay [4], 9.29%; with Trypanosoma cruzi, 5.95%; in [5], -0.76%. Further, the Percent Effect in [6] is 0.737%; in the assay listed under Homo sapiens it was 8.63%; in [7], 3.45%; in assay [8], 21.5%; in [9], -7.42%.
Take `CCn1cc(CN(C)S(=O)(=O)c2ccc(Cl)cc2)cn1`: the Percent Effect in [1] was -0.763%; in assay [2] it was 14.7%; in [3], 0.176%; in assay [4], -5.16%; in the assay on Trypanosoma cruzi, -1.97%; in assay [5], -10%. The Percent Effect was 10.3% in assay [6]; 15% in the assay filed under Homo sapiens; 4.23% in assay [7]; 7.69% in assay [8]; -9.85% in [9].
For the compound `CCc1nnc2n1CCN(C(=O)C(C)COCc1ccccc1)C2` (stereo unspecified), the Percent Effect in assay [1] was -1.9%; in assay [2], 10.5%; in assay [3], 0.611%; in [4] it was -4.15%; in the assay on Trypanosoma cruzi, 7.94%; in assay [5], -1.44%. In addition, the Percent Effect in [6] was 6.68%; in the assay listed under Homo sapiens it was -1.54%; in assay [7], 3.45%; in [8], 16.1%; in [9], -2.72%.
On to `O=C(c1ccsc1)N1CC[C@H]2C[C@@H](c3nnc(C4CC4)o3)O[C@@H]2C1`, for which the Percent Effect in assay [1] was -1.93%; in assay [2] it was 7.79%; in assay [3] it was 1.35%; in assay [4], -4.04%; in the assay with Trypanosoma cruzi, -1.08%; in assay [5], 12.3%. Moreover, the Percent Effect in assay [6] is 19.5%; in the assay filed under Homo sapiens it was -4.29%; in assay [7] it was 2.12%; in [8] it was 11.5%; in assay [9], -7.52%.
Consider `CCn1ccnc1CN1CCN(C(C)C(=O)N2CCC(C)CC2)CC1` (stereo unspecified), for which the Percent Effect was -2.02% in assay [1]; 2.7% in [2]; -8.85% in assay [3]; 9.21% in assay [4]; 2.88% in the assay on Trypanosoma cruzi; -3.14% in assay [5]. In addition, the Percent Effect in assay [6] is 15.4%; in the assay filed under Homo sapiens it was 11%; in [7] it was 3.96%; in assay [8], 11%; in assay [9] it was -4.46%.
As for `COCC1CN(Cc2ccc(C)o2)Cc2ncn(CC3CC3)c21` (stereo unspecified), the Percent Effect in assay [1] is 0.368%; in assay [2], 5.2%; in [3], -2.46%; in [4] it was 5.95%; in the assay with Trypanosoma cruzi it was 6.79%; in assay [5] it was -6.9%. The Percent Effect in assay [6] was 3.99%; in the assay listed under Homo sapiens, -10.6%; in [7] it was 1.07%; in assay [8], 1.24%; in [9], -7.38%.
For `CN(C)CCNC(=O)c1cc(-c2cnc(N3CCCC3)nc2)cn1C`, the Percent Effect in [1] was -6.55%; in assay [2], 5.33%; in [3] it was 9.86%; in assay [4] it was -3.71%; in the assay on Trypanosoma cruzi, -0.197%; in [5], -1.17%. Also, the Percent Effect in [6] is 0.0881%; in the assay filed under Homo sapiens it was 45.6%; in assay [7] it was 0%; in [8] it was -6.41%; in assay [9], -10.7%.
As for `CN(CCN1CCOCC1)C(=O)CCCc1ccccc1`, the Percent Effect in assay [1] was -3.72%; in assay [2], 0%; in assay [3], 3.21%; in assay [4], 3.74%; in the assay on Trypanosoma cruzi, 4.38%; in assay [5], -3.55%. Moreover, the Percent Effect is 13.9% in [6]; -19% in the assay listed under Homo sapiens; 5.32% in assay [7]; 5.2% in assay [8]; 0.287% in assay [9].
